In PubChem BioAssay AID2639 (National Center for Advancing Translational Sciences (NCATS), 2010):
Calls of active or inactive are those of the source. Calls follow the shape of the full dose curve.

Assay: Platelet Aggregation Secondary Assay for Inhibitors of Platelet Integrin alphallb-beta3
Details: platelet-rich plasma, ADP-induced aggregation, absorbance 563 nm
Description: NIH Molecular Libraries Probe Production Network [MLPCN] NIH Chemical Genomics Center [NCGC] MLPCN Grant: 1 R03 MH083257-01 Assay Provider: Barry Coller, Rockefeller University NCGC Assay Overview: The alphaIIbbeta3 receptor plays a vital role in hemostasis and thrombosis, where receptor deficiency causes the hemorrhagic disorder, Glanzmann thrombasthenia, and uncontrolled receptor activation causes thrombosis and blood vessel occlusion. Small molecule inhibitors of alphaIIbbeta3, tirofiban and eptifibatide, have undesirable side effects thought to arise from conformational changes in alphaIIbbeta3. These changes transiently activate the receptor to cause spontaneous platelet aggregation and thrombus formation. […] This secondary assay measures platelet aggregation (Blue et al., 2008). Platelets are induced to aggregate and aggregation is tracked by the change in absorbance over time. Inhibitors of alphaIIbbeta3 block platelet aggregation and decrease the rate of change in absorbance.
NCGC Assay Protocol Summary: Untreated 96-well polystyrene plates (Nunc, Rochester, NY) were blocked for at least 1 hour with HBMT (138 mM NaCl, 12 mM NaHCO3, 10 mM HEPES, 2.7 mM KCl, 0.4 mM NaH2PO4, 0.1% glucose, 0.35% BSA, pH 7.4). Compounds (33 uL in HBMT) and citrated platelet-rich plasma (67 uL) were added to the wells. After plates equilibrated at 37 C in the plate reader (SpectraMax; Molecular Devices, Sunnyvale, CA) for 10 minutes, aggregation was initiated by adding ADP (5 uM final concentration; Chrono-Log Corp, Havertown, PA). Absorbance (Abs) was measured at 563 nm every 10 seconds with 3 seconds of shaking between determinations for 8 minutes. Reference Blue R, Murcia M, Karan C, Jirouskova M, and Coller BS. Application of high-throughput screening to identify a novel alphaIIb-specific small- molecule inhibitor of alphaIIbbeta3-mediated platelet interaction with fibrinogen. Blood. 2008, 111(3):1248-56

Row | Structure (SMILES) | outcome | Potency
1 | CCc1nn2c(=O)cc(-c3ccncc3)nc2s1 | inactive | –
2 | NCC(=O)Nc1cccc(-c2nn3c(=O)cc(N4CCNCC4)nc3s2)c1 | – | 0.163 µM (active)
3 | O=c1cc(N2CCNCC2)nc2sc(-c3cccc(-c4ccncc4)c3)nn12 | – | 8 µM (active)
4 | O=C(O)c1cccc(-c2cccc(-c3nn4c(=O)cc(N5CCNCC5)nc4s3)c2)c1 | inactive | –
5 | Nc1ncc(-c2cccc(-c3nn4c(=O)cc(N5CCNCC5)nc4s3)c2)cn1 | – | 10.1 µM (active)
6 | O=C(O)CNc1cccc(-c2nn3c(=O)cc(N4CCNCC4)nc3s2)c1 | – | 12.7 µM (active)
7 | CC(C)(C)c1nn2c(=O)cc(N3CCNCC3)nc2s1 | inactive | –
8 | NC(=O)c1ccc(-c2cccc(-c3nn4c(=O)cc(N5CCNCC5)nc4s3)c2)cc1 | – | 1.6 µM (active)
9 | Nc1ccc(-c2cccc(-c3nn4c(=O)cc(N5CCNCC5)nc4s3)c2)cc1 | – | 1.9 µM (active)
10 | CNCC(=O)Nc1cccc(-c2nn3c(=O)cc(N4CCNCC4)nc3s2)c1 | inactive | –
11 | O=C(O)c1ccc(-c2nn3c(=O)cc(N4CCNCC4)nc3s2)cc1 | – | 5.4 µM (active)
12 | CCc1nn2c(=O)cc(N3C(C)CNCC3C)nc2s1 (stereo unspecified) | inactive | –
13 | O=C(O)c1cc(-c2cccc(-c3nn4c(=O)cc(N5CCNCC5)nc4s3)c2)cs1 | inactive | –
14 | C[C@H](N)C(=O)Nc1cccc(-c2nn3c(=O)cc(N4CCNCC4)nc3s2)c1 | – | 0.916 µM (active)
15 | O=C(O)c1ccc(-c2cccc(-c3nn4c(=O)cc(N5CCNCC5)nc4s3)c2)cc1 | – | 11.4 µM (active)
16 | O=c1cc(N2CCNCC2)nc2sc(Cc3ccccc3)nn12 | – | 13.9 µM (active)
17 | CCc1nn2c(=O)cc(NC3CNC3)nc2s1 | inactive | –
18 | O=C(Nc1cccc(-c2nn3c(=O)cc(N4CCNCC4)nc3s2)c1)C1CCNCC1 | – | 8.6 µM (active)
19 | NCCC(=O)Nc1cccc(-c2nn3c(=O)cc(N4CCNCC4)nc3s2)c1 | – | 1.6 µM (active)
20 | O=C(Nc1cccc(-c2nn3c(=O)cc(N4CCNCC4)nc3s2)c1)c1ccon1 | inactive | –
21 | C[C@@H](N)C(=O)Nc1cccc(-c2nn3c(=O)cc(N4CCNCC4)nc3s2)c1 | – | 5.9 µM (active)
22 | O=c1cc(N2CCNCC2)nc2sc(-c3cccc(-c4ccnc(F)c4)c3)nn12 | – | 8.4 µM (active)
23 | O=C(Nc1cccc(-c2nn3c(=O)cc(N4CCNCC4)nc3s2)c1)c1ccncc1 | – | 1.5 µM (active)
24 | COCc1nn2c(=O)cc(N3CCNCC3)nc2s1 | inactive | –
25 | Cc1noc(C)c1-c1cccc(-c2nn3c(=O)cc(N4CCNCC4)nc3s2)c1 | inactive | –
26 | O=c1cc(N2CCNCC2)nc2sc(-c3ccncc3)nn12 | – | 3.1 µM (active)
